# GPR151 ag: activators of human GPR151, primary screen, cell-based, PathHunter beta-arrestin, luminescence; G-protein coupled receptor 151 (Homo sapiens), Q8TDV0; PathHunter beta-arrestin GPR151 cells; activation, % at 11.2 µM; hit rate 1% among 650,000; in the data active means activation above about 4.9%;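 further: 0% = median of compound wells and 100% = cells with positive control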
# Target sequence (Q8TDV0 whole entry, looked up): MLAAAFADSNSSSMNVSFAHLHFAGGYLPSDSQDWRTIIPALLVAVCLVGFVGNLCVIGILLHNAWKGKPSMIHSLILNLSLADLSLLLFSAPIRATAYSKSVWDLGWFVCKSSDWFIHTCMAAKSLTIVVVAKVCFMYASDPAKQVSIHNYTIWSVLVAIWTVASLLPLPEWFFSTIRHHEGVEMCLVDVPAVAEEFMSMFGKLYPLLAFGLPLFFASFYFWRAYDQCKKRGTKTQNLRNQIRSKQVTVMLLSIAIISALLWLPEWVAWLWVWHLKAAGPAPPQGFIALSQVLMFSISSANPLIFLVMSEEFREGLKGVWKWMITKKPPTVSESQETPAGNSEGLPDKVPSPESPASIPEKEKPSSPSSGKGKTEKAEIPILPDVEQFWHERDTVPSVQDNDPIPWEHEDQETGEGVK
# FBW7 activator: FBW7 E3 ligase activators, primary screen, biochemical, AlphaScreen, human; F-box/WD repeat-containing protein 7 (Homo sapiens), Q969H0; AlphaScreen FBW7–phospho-cyclin E peptide binding, activator screen; normalized activity (activation), % at 26.1 µM; hit rate 0.13% among 650,000; AID 1259310, 2017; in the data active means normalized activity above about 1.9%;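 further: purified mutant Fbw7 with reduced substrate affinity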
# TEAD-YAP block: TEAD-YAP interaction inhibition, primary screen, TEAD-YAP interaction inhibitor project, luminescence, HEK-TIYL cells; TEAD-Gal4/YAP UAS-luciferase luminescence; inhibition, % at 9.12 µM; hit rate 1.4% among 640,000; AID 1259422, 2018; in the data active means inhibition above about 32%;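 further: 0% = median of test compound wells and 100% = reference inhibitor wells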
# MITF inh: MITF inhibitors, primary screen, biochemical, AlphaScreen, human. Microphthalmia-associated transcription factor (Homo sapiens), O75030. AlphaScreen MITF homodimerization, bead proximity signal. inhibition, % at 2.6 µM. hit rate 0.91% among 650,000; in the data active means inhibition above about 50%;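 further: 0% = vehicle wells with protein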
# GPR151 conf act: GPR151 activators, triplicate retest, confirmation, cell-based, PathHunter beta-arrestin, luminescence. shares compounds with GPR151 ag. GPR151 PathHunter beta-arrestin cells, 90 min; % of EA-reagent control over plate median. activation, % at 11.2 µM. 6,700 tested, under 10 active. AID 1508609, 2020;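 active means mean percent activation across replicates above the confirmation screen cutoff of 4.91%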
# GPR119 ag: GPR119 activators in beta-arrestin cells, counter-screen for GPR151 activator project, cell-based, PathHunter beta-arrestin, luminescence, triplicate; shares compounds with GPR151 ag; 90 min; 0 = compound-well median, 100 = enzyme-acceptor control; activation, % at 11.2 µM; hit rate 0.3% among 6,700; AID 1508611, 2020;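 active means mean percent activation in the counterscreen above 29.09%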;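 further: counterscreen on off-target GPR119 to flag nonselective hits from the GPR151 activator screen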
# Numbers without * were called inactive; · = no result given; ! = not confirmed by another sample. In the library only some 3.5% were active in any assay of this set; here they are far more common.
SMILES,GPR151 ag,FBW7 activator,TEAD-YAP block,MITF inh,GPR151 conf act,GPR119 ag
CCOc1cc(C2C(C(=O)OC)=CN(C(C)C)C=C2C(=O)OC)cc(Br)c1O,7.2*,0.2,6.3,7.5,1.0,-1.5
COC1=CC(=O)C[C@@H](C)[C@]12Oc1c(Cl)c(OC)cc(OC)c1C2=O,5.4*!,0.1,42.9*!,-6.7,0.4,2.0
CCN(CC)c1ccc2cc(-c3nc(-c4ccc5ccccc5c4)cs3)c(=O)oc2c1,1.9,1.1,0.1,7.4,·,·
CC(=O)Nc1ccc(OC(=O)N2CCC(C)CC2)cc1,5.3*,0.2,23.3,7.0,0.8,0.8
O=C(NCCCN1CCCC1=O)c1cnc(Nc2cnccn2)s1,-0.1,-0.1,3.1,5.8,·,·
Cc1ccc(C(=O)CSc2nc(N)cc(=O)[nH]2)cc1C,5.9*,0.0,-5.9,-10.3,0.7,3.0
CCc1cccc(CC)c1NC(=O)C1CC(=O)N(c2ccccc2OC)C1 (stereo unspecified),8.6*,-0.1,-3.9,-1.2,0.4,11.5
C#CCn1c(=NC(=O)C2CC2)sc2cc(S(C)(=O)=O)ccc21,6.5*,0.5,3.0,-12.5,-0.7,1.0
O=C(Nc1ccccc1Cl)c1csc(-n2cccc2)n1,5.7*,0.2,-50.4,0.8,0.0,0.6
Cc1ccc(C2=N/C(=C\c3ccccc3[N+](=O)[O-])C(=O)O2)cc1C,0.9,0.0,2.2,4.9,·,·
CCN(C(=O)NCc1noc2ccccc12)c1ccccc1,5.6*,-0.1,-8.9,-5.3,0.4,1.8
Fc1cccc2sc(Nc3nc(-c4ccccn4)cs3)nc12,7.6*,-0.5,50.2*,19.2,0.1,0.4
O=C(NCc1ccccc1)c1cccc(-c2cccs2)c1,-1.1,-0.2,4.5,28.7,·,·
O=c1oc2c3c(ccc2c2c1CCC2)OCN(c1ccc(F)cc1)C3,5.1*,0.0,3.1,5.7,-0.1,-12.3
O=C(/C=C/c1cccs1)NC(=S)NCc1ccccn1,-0.6,-0.2,-9.7,-0.3,·,·
CCOc1ccc(NC(=O)CN2C(=O)C(CC)SC(CC)C2=O)cc1 (stereo unspecified),5.1*,0.1,14.3,6.7,0.6,8.3
CNc1ccccc1P(=O)(O)O,6.3*,-0.2,4.2,-2.6,0.8,-0.7
CC(C)c1ccc(-c2c(C#N)c(N)nc3sc(C(=O)Nc4ccc(Cl)cc4)c(N)c23)cc1,0.2,0.1,1.0,2.5,·,·
CCOc1ccc(CC(=O)NCCn2ccnc2C)cc1,2.8,-0.1,5.3,1.0,·,·
CCc1ccc(CN2CCN(S(C)(=O)=O)CC2)cc1,0.7,0.1,15.9,41.1,·,·
Cc1cc(C)n(CC(C)N2CCC(n3nccc3NC(=O)CCCc3ccccc3)CC2)n1 (stereo unspecified),7.2*,0.0,1.4,10.8,0.8,-15.3
CCS(=O)(=O)Nc1cc([N+](=O)[O-])ccc1OC,0.3,0.0,7.0,-6.0,·,·
Cc1nc(NCC2CC2)sc1-c1ccn(-c2cccc(F)c2)n1,5.8*,-0.1,9.2,0.1,0.2,-1.9
O=C1/C(=C\c2ccncc2)SC(=S)N1Cc1ccccc1,3.9,-0.1,8.1,22.3,·,·
CCOC(=O)c1c(NC(=O)CSc2nnc(CNC(=O)c3cccc(F)c3)n2-c2ccc([N+](=O)[O-])cc2)sc2c1CCCCC2,5.5*,-0.2,-3.1,-1.0,0.3,-0.7
SMILES,GPR151 ag,FBW7 activator,TEAD-YAP block,MITF inh,GPR151 conf act,GPR119 ag
CCOc1ccc(C(=O)NC(C)(C)C)cc1Cl,6.9*,0.2,9.8,1.0,-0.6,-13.4
CC(=O)Oc1cccc(C(=O)Nc2nc(C(C)(C)C)cs2)c1,7.3*,0.1,-9.3,20.6,-0.2,-4.8
O=C(Nc1ccccc1C(F)(F)F)c1c(O)c2ccccc2[nH]c1=O,0.5,-0.1,-7.0,-1.0,·,·
CCc1c(C)sc(NC(=S)Nc2cnccn2)c1C(=O)OC,5.9*,-0.1,-8.6,4.0,-1.0,-13.6
CCOC(=O)C1(CC2CCCCO2)CCN(Cc2cnc(SC)nc2)CC1 (stereo unspecified),2.0,0.0,-8.9,-0.4,·,·
COc1cccc(OC)c1OCCOc1ccccc1C,-0.1,-0.1,7.5,-12.5,·,·
CCN(c1ccccc1)S(=O)(=O)c1ccc(=O)[nH]c1,6.3*,1.0,10.3,13.0,-1.2,-3.1
CCOC(=O)c1c(-n2cccc2)c2cc(OC)ccc2n1CC(C)=O,2.1,-0.1,0.8,1.6,·,·
Cc1cc(C)c2c(c1)[C@@H]1C=CC[C@@H]1[C@H](c1ccc(C(=O)O)cc1)N2,-1.4,-0.1,16.5,8.5,·,·
C/C=C/c1ccc(OCCCNC)c(OC)c1,6.1*,-0.5,-15.3,30.8,-0.1,6.3
N#CC1=C(N)NC(S)C(C#N)=C1c1ccccc1I (stereo unspecified),-1.1,0.0,5.2,15.9,·,·
CCSc1nnc(NC(=O)CSc2nncc(=O)[nH]2)s1,1.4,0.0,4.7,4.8,·,·
Clc1cccc(CN2CCN(c3nc4nonc4nc3NC3CC3)CC2)c1,11.4*,-0.1,5.6,-5.8,-0.7,-8.2
CC(C)(C)CN1CCN(Cc2ccc3cccc(F)c3n2)CC1CCO (stereo unspecified),7.2*,0.0,-4.7,-0.3,1.1,3.2
OCc1ccccc1-c1cnn2c(N3CCC[C@H]3CO)ccnc12,0.4,-0.6,-16.7,-20.6,·,·
COc1ccc(C(=O)Nn2c(SCc3ccc(Cl)cc3)nc3ccccc3c2=O)cc1,0.2,0.1,30.3,-2.4,·,·
COC(=O)c1c(C)oc2ccc(NS(=O)(=O)c3cc(C)ccc3C)cc12,1.3,-0.1,30.8,-4.1,·,·
CC1(C)Nc2ccccc2C(=O)N1Cc1ccc(Cl)c(Cl)c1,0.0,0.1,6.2,11.3,·,·
Cc1ccc(C(=O)/C=C\N2CCCCC2)cc1,5.2*,0.1,-6.2,14.1,-3.1,-30.0
CCCNC(=O)Cn1ncn2cccc2c1=O,-0.9,0.1,5.3,10.8,·,·

# Compound activity as filed in PubChem.
